Laboratory results reported in PubChem BioAssay AID1224865 (Sanford-Burnham Center for Chemical Genomics, 2016).
In all, about 360,000 compounds went through this assay and about 1,100 (0.31%) were called active. The list comes from a sample in which actives are over-represented; it also holds similar structures and randomly drawn compounds. Unmarked numbers belong to inactive results. No stated cut-off is given here; in the data, active means activity change above about 30% (passing the limit was not always enough); inactive means the rest.

target: Hepatocyte nuclear factor 4-alpha (Homo sapiens) (UniProt P41235); assay: change in binding of human HNF4A to DNA, primary screen, biochemical, fluorescence polarization, FITC-DNA (AID 1224865); conditions: 1 h, at 10 µM, stronger effect = higher value
Sequence (P41235 whole entry, looked up): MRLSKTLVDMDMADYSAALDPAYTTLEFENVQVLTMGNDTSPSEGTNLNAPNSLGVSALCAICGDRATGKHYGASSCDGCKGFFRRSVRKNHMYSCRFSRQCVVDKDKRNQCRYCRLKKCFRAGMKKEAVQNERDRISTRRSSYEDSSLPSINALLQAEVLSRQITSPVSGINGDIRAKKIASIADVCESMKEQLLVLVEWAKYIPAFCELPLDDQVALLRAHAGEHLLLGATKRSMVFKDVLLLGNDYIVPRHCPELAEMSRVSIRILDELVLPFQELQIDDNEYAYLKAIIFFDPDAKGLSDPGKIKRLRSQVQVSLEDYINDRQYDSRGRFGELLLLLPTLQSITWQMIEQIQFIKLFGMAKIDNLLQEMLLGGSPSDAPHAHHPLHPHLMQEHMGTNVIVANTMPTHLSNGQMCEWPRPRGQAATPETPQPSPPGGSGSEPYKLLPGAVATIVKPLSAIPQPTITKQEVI

Compound	activity change
CCOCCc1c(O)[nH]c(=S)[nH]c1=O	-0.41%
O=C(CCN1CCCCC1)NCC(=O)Nc1ccc(Br)cc1C(=O)c1ccccc1	53% (active)
C=Cn1ccnc1P(=S)(c1cc(N(CC)CC)ns1)c1nccn1C=C	-0.17%
CC1CC=CCC12C(=O)NC(=S)NC2=O (stereo not given)	-0.2%
O=C(CN1CCCCC1)Nc1ccc(Br)cc1C(=O)c1ccccc1Cl	-1.1%
COc1ccc(-c2nn(CCC#N)cc2C(=O)Nc2ccc(C(C)=O)cc2)cc1	2.38%
CCN(CC)c1ccc([N+](=O)[O-])c2cccnc12	4.4%
COc1ccccc1N=Nc1c(O)[nH]c(=S)[nH]c1=O	68.8% (active)
CN1CCN(C(=S)SCC(=O)Nc2ccc(Cl)cc2C(=O)c2ccccc2)CC1	-2.35%
O=C1N=c2ccccc2=C/C1=C\c1c(O)[nH]c(=S)[nH]c1=O	4.26%
